Results filed as inconclusive are left out. The source made the active and inactive calls. Unless noted, calls come from the whole dose curve.
How the values were obtained:
[1] = Nuclear factor erythroid 2-related factor 2/antioxidant responsive element (Nrf2/ARE) small molecule agonists: qHTS cell viability counter screen in human keratinocytes (AID 1919968; active = well fitted curve in the direction sought with a large enough effect in the repeat runs; an effect the other way counts as inactive or inconclusive; note: nearly all actives have a fitted effect of over 55% in size; note: potency is the fitted concentration of half-maximal effect)
Summary of the method: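 Cells of the KeratinoSens line were plated at 1,500 per well and left for 5 h before compound transfer from DMSO stocks. After a 23 h incubation (37 C, 5% CO2), CellTiter-Fluor was added. Signal was taken as fluorescence intensity 1 h later.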

[2] = Nuclear factor erythroid 2-related factor 2/antioxidant responsive element (Nrf2/ARE) small molecule agonists: luciferase reporter gene qHTS assay in human keratinocytes (AID 1919969); note: nearly all actives have a fitted effect of over 35% in size
[3] = target: Gonadotropin-releasing hormone receptor (Homo sapiens) (UniProt P30968); assay: Human gonadotropin-releasing hormone receptor (GnRHR) small molecule agonists, calcium flux assay in GnRHR-HEK293 cells (AID 1920063); note: nearly all actives have a fitted effect of over 35% in size
Summary of the method: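 Compounds dissolved in DMSO are pin-transferred onto dye-loaded GnRHR-HEK293 cells, which were seeded 18 h before at 37 C/5% CO2. Calcium signal is read as fluorescence intensity at 1 s intervals for 3 min.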

[4] = target: KiSS-1 receptor (Homo sapiens) (UniProt Q969F8); assay: Human kisspeptin (KISS1R) small molecule agonists, calcium flux assay in KISS1R-HEK293 cells (AID 1920064; active = well fitted curve in the direction sought with a large enough effect in the repeat runs; an effect the other way counts as inactive or inconclusive)
Summary of the method: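 Cell line: HEK293, stable human KISS1R. Dye loading 1 h at 37 C after 18 h culture. Read: kinetic fluorescence, 480/540 nm, 3 min at 1 s intervals.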

[5] = G protein-coupled receptor (GPCR) small molecule agonists, calcium flux assay: HEK293 wild type cell line counter screen (AID 1920065)
Summary of the method: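 Tox21 10K compounds, 15 concentrations each in triplicate, pin-transferred in DMSO onto dye-loaded cells; kinetic read at 480/540 nm for 3 min, 1 s intervals.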

[6] = p53 small molecule agonists, cell-based qHTS assay with rat liver microsomes: qHTS cell viability counter screen (AID 1963580); note: nearly all actives have a fitted effect of over 45% in size
Summary of the method: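 Counter screen for cytotoxicity under metabolic activation: rat liver microsomes and NADPH, 0.5 mg/mL final each, added with compounds to p53RE-bla HCT-116 cells; 16 h at 37 C, then ATP luminescence read.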

[7] = p53 small molecule agonists, cell-based qHTS assay: qHTS cell viability counter screen (AID 1963581); note: nearly all actives have a fitted effect of over 45% in size; note: potency is the fitted concentration of half-maximal effect
Summary of the method: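 ATP content measured by luminescence in HCT-116 p53RE-bla cells treated 16 h at 37 C, same wells as the reporter screen.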

[8] = target: 5-hydroxytryptamine receptor 2A (Homo sapiens) (UniProt P28223); assay: 5-hydroxytryptamine receptor 2A (HTR2A) small molecule antagonists, cell-based qHTS assay (AID 1963586); note: nearly all actives have a fitted effect of over 45% in size
Summary of the method: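 CHO cells stably expressing human HTR2A were plated for 18 h at 37 C, then loaded with calcium dye for 1 h. Compounds were preincubated 5 min at room temperature before DOI (4 nM solution) was added. Kinetic fluorescence was read for 3 min.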

[9] = target: Muscarinic acetylcholine receptor M1 (Homo sapiens) (UniProt P11229); assay: Cholinergic receptor muscarinic 1 (CHRM1) small molecule antagonists, cell-based qHTS assay (AID 1963588); note: nearly all actives have a fitted effect of over 40% in size; note: potency is the fitted concentration of half-maximal effect
Summary of the method: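 Compounds were tested at 15 concentrations in three independent runs. Dye-loaded CHRM1-CHO cells were exposed 5 min at room temperature before stimulation by acetylcholine added at 50nM. Intracellular calcium was read kinetically on FDSS for 3 min.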

[10] = target: Muscarinic acetylcholine receptor M1 (Homo sapiens) (UniProt P11229); assay: Cholinergic receptor muscarinic 1 (CHRM1) small molecule agonists, cell-based qHTS assay (AID 1963589); note: nearly all actives have a fitted effect of over 35% in size
Summary of the method: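 Homogeneous fluorescence calcium flux, agonist mode. Human M1-expressing CHO cells; compound dosed at 15 concentrations, three independent runs; signal sampled every 1 sec.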

[11] = cAMP Responsive Elements (CRE) small molecule agonists, cell-based qHTS assay (AID 1963590)
Summary of the method: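 HEK 293T cells stably bearing CRE-bla were plated at 2,000 cells per well and rested 18 h. Compounds, positive controls or DMSO were added for 3 h at 37 C. LiveBLAzer B/G substrate was then loaded for 2 h at room temperature.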

[12] = cAMP Responsive Elements (CRE) small molecule antagonists, cell-based qHTS assay (AID 1963591; active = well fitted inhibition curve with a large enough effect in the signal ratio in the repeat runs, not every such curve was filed as active; the % refers to the signal ratio; note: potency is the fitted concentration of half-maximal effect)
Summary of the method: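 First, CRE-bla HEK293T cells settled 18 h at 37 C. Next, compound and 0.25 uM final NKH477 were applied for 3 h. Last, LiveBLAzer B/G substrate was loaded for 2 h at room temperature.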

[13] = target: Beta-2 adrenergic receptor (Homo sapiens) (UniProt P07550); assay: Adrenergic beta2 receptor (ADRB2) small molecule antagonists, cell-based qHTS assay (AID 1963592); note: series mostly up to about 92 µM; nearly all actives have a fitted effect of over 50% in size
Summary of the method: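 Assay format: CHO-ADRB2 cells, 18-20hr seeding at 37C/5% CO2, then compound plus 1nM isoproterenol agonist mix for 0.5hr RT. Homogeneous time-resolved fluorescence cAMP detection after 1hr, expressed as 665/615 nm ratio.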

[14] = target: D(2) dopamine receptor (Homo sapiens) (UniProt P14416); assay: Dopamine D2 receptor (DRD2) small molecule agonists, cell-based qHTS assay (AID 1963594); note: nearly all actives have a fitted effect of over 35% in size
Summary of the method: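 HEK293 cells stably expressing DRD2 were cultured 24 h at 37 C, then given Ro20-1724 (0.1 mM final) and compounds for 10 min at room temperature. NKH477 (200nM) was then added for 30 min. cAMP was read by HTRF.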

[15] = target: D(2) dopamine receptor (Homo sapiens) (UniProt P14416); assay: Dopamine D2 receptor (DRD2) small molecule antagonists, cell-based qHTS assay (AID 1963595; active = well fitted inhibition curve with a large enough effect in the signal ratio in the repeat runs, with a control signal flat; the % refers to the signal ratio)
Summary of the method: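 Readout: HTRF cAMP, cAMP-d2 competing with cellular cAMP for anti-cAMP cryptate, read after 1 h. Cells: DRD2-HEK293. Conditions: 0.1 mM Ro20-1724, 12 nM quinpirole, 200 nM NKH477, 30 min RT.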

[16] = target: 5-hydroxytryptamine receptor 2A (Homo sapiens) (UniProt P28223); assay: 5-hydroxytryptamine receptor 2A (HTR2A) small molecule agonists, cell-based qHTS assay (AID 1963587); note: nearly all actives have a fitted effect of over 30% in size
Summary of the method: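 HTR2A-CHO cells, plated 18 h at 37 C/5% CO2, dye-loaded 1 h at 37 C; compounds in DMSO added by pin tool (agonist mode). Intracellular calcium flux read as kinetic fluorescence on FDSS over 2 min at 1 s intervals.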

[17] = target: Beta-2 adrenergic receptor (Homo sapiens) (UniProt P07550); assay: Adrenergic beta2 receptor (ADRB2) small molecule agonists, cell-based qHTS assay (AID 1963593);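 note: CHO cells stably overexpressing human ADRB2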
Summary of the method: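 CHO cells stably over-expressing ADRB2 were plated overnight at 37C, then dosed with compounds plus a stimulation mix containing 100uM IBMX and 25uM Ro-20-1724 for 0.5hr at room temperature. cAMP was measured by HTRF competition, 1hr.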

[18] = p53 small molecule agonists, cell-based qHTS assay with human liver microsomes (AID 1963577);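 note: p53 response element beta-lactamase reporter cells with liver microsomes plus NADPH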
Summary of the method: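 p53RE-bla cells; 5 h settle, 37 C/5% CO2; cpd + HLM 0.5 mg/mL + NADPH 0.5 mg/mL (final); 16 h 37 C; LiveBLAzer 2 h RT dark; fluorescence readout.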

[19] = p53 small molecule agonists, cell-based qHTS assay with human liver microsomes: qHTS cell viability counter screen (AID 1963579); note: nearly all actives have a fitted effect of over 45% in size
Summary of the method: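 Luminescent CellTiter-Glo read-out, 30 min at room temperature, gauged cytotoxicity in p53RE-bla cells exposed 16 h at 37 C to DMSO-dissolved compounds with metabolic activation by human liver microsomes and NADPH, each 0.5 mg/mL final.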

[20] = p53 small molecule agonists, cell-based qHTS assay (AID 1963582; active = well fitted activation curve with a large enough effect in the signal ratio in the repeat runs, not every such curve was filed as active; the % refers to the signal ratio)
Summary of the method: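 16 h compound exposure (37 C) of p53 response element–bla cells, preceded by 5 h recovery at 37 C/5% CO2; read-out via LiveBLAzer B/G FRET substrate, 2 h RT, fluorescence intensity.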
% is set by controls: 0 for no effect and ±100 for the full control effect.

Sequence of Beta-2 adrenergic receptor (Homo sapiens) (P07550 whole entry, looked up): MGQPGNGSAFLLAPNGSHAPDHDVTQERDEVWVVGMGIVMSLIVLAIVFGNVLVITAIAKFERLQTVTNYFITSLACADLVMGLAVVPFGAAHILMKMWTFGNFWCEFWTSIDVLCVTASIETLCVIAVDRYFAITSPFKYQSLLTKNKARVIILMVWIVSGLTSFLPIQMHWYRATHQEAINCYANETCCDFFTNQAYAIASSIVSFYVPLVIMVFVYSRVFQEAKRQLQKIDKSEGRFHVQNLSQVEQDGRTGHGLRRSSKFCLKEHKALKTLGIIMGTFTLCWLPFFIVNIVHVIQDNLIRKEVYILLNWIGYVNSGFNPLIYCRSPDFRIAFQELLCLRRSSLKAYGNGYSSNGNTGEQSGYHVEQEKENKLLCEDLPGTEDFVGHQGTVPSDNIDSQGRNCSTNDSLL
Sequence of Gonadotropin-releasing hormone receptor (Homo sapiens) (P30968 whole entry, looked up): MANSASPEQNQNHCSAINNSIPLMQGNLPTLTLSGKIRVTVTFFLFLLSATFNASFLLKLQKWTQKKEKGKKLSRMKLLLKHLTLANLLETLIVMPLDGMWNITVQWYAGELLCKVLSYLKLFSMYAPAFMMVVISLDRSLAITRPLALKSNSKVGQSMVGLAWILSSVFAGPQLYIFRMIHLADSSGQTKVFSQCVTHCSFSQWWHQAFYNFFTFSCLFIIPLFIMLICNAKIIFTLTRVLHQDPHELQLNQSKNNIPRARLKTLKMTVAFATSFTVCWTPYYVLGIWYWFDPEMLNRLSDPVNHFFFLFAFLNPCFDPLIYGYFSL
Sequence of D(2) dopamine receptor (Homo sapiens) (P14416 whole entry, looked up): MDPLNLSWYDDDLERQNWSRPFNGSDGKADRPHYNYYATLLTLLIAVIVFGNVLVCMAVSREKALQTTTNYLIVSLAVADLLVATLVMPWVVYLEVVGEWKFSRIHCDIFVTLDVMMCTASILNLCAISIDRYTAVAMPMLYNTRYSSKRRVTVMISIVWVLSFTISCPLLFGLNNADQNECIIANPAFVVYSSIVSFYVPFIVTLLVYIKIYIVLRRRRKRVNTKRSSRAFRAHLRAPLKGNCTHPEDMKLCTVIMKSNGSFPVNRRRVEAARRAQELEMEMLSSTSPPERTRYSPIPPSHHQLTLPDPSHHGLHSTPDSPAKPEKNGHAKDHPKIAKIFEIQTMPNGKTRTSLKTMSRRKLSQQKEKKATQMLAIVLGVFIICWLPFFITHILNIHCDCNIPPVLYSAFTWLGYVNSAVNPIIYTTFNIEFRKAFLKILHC
Sequence of KiSS-1 receptor (Homo sapiens) (Q969F8 whole entry, looked up): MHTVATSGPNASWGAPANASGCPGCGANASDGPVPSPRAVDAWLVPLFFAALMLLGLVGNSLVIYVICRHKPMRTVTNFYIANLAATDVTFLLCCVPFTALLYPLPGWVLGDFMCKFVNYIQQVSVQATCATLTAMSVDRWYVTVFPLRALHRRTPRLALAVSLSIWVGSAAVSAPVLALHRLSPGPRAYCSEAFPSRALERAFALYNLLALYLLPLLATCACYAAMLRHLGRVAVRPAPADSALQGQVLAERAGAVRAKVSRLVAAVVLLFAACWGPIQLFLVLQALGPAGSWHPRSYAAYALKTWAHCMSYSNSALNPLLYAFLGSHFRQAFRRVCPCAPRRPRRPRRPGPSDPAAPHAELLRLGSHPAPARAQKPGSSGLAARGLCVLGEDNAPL
Sequence of Muscarinic acetylcholine receptor M1 (Homo sapiens) (P11229 whole entry, looked up): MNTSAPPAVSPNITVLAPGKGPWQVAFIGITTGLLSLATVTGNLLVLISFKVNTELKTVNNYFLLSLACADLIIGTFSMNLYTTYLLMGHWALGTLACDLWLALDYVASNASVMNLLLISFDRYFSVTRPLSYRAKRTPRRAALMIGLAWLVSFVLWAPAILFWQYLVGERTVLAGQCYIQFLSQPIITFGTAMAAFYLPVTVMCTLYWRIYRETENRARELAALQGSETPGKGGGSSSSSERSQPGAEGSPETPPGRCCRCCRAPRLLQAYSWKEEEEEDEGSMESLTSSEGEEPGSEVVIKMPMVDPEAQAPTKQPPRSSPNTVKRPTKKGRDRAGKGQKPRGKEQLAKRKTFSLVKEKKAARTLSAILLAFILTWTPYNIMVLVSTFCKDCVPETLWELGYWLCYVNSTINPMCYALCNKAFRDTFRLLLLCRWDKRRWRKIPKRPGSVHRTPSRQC
Sequence of 5-hydroxytryptamine receptor 2A (Homo sapiens) (P28223 whole entry, looked up): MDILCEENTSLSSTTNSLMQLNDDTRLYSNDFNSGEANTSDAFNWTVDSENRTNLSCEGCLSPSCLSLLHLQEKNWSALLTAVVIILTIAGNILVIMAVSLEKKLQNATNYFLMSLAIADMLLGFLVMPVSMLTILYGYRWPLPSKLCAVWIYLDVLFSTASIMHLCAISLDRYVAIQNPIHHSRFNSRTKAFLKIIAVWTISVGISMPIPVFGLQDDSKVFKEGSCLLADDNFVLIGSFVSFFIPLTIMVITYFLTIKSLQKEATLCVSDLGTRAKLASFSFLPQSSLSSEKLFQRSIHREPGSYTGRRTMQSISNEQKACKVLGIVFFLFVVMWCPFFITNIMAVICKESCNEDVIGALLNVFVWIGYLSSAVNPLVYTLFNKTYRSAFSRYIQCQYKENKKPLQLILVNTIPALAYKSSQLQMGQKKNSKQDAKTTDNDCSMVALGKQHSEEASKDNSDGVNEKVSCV

FC(Cl)(Cl)C(F)(Cl)Cl
inactive: Potency [1] | Potency [2] | Potency [3] | Potency [4] | Potency [5] | Potency [6] | Potency [7] | Potency [8] | Potency [9] | Potency [10] | Potency [11] | Potency [12] | Potency [13] | Potency [14] | Potency [15]

O=[N+]([O-])c1ccc(F)c([N+](=O)[O-])c1
active: Potency [1] 27.6 µM
inactive: Potency [2] | Potency [3] | Potency [4] | Potency [5] | Potency [6] | Potency [8] | Potency [16] | Potency [10]

CCC1(c2cccc(O)c2)CCCCN(C)C1 (stereo unspecified)
inactive: Potency [1] | Potency [2] | Potency [3] | Potency [4] | Potency [5] | Potency [6] | Potency [7] | Potency [16] | Potency [9] | Potency [10] | Potency [11] | Potency [13] | Potency [17] | Potency [14] | Potency [15]

Nc1c(Cl)c(F)nc(OCC(=O)O)c1Cl
inactive: Potency [1] | Potency [2] | Potency [3] | Potency [4] | Potency [18] | Potency [19] | Potency [6] | Potency [20] | Potency [8] | Potency [16] | Potency [9] | Potency [10] | Potency [12] | Potency [17] | Potency [14] | Potency [15]

CCCCCCCCCCCCN=C(N)N
inactive: activity change, negative = cytotoxicity [1] -1.49% [at 3.27 µM] | activity, positive = activation [2] -21.7% [at 3.27 µM] | activity change [3] 1.72% [at 2.04 µM, stronger effect = higher value] | activation [4] 1.8% [at 2.72 µM] | activation [18] 0.2% [at 2.33 µM] | activity change, negative = cytotoxicity [19] -3.65% [at 2.33 µM] | activity change, negative = cytotoxicity [7] 10.9% [at 2.33 µM] | activation [20] -3.75% [at 2.33 µM] | activation [16] -1.31% [at 2.65 µM] | activity, negative = inhibition [9] 8.27% [at 2.17 µM] | activation [10] -0.462% [at 2.72 µM] | activation [11] -0.694% [at 3.27 µM] | activity change, negative = inhibition [12] 1.77% [at 3.27 µM] | activity change, negative = inhibition [13] -9.86% [at 3.27 µM] | activation [14] -4% [at 3.27 µM] | activity change, negative = inhibition [15] -0.313% [at 3.28 µM]

N#CCCSCCC#N
inactive: Potency [1] | Potency [2] | Potency [3] | Potency [4] | Potency [18] | Potency [19] | Potency [6] | Potency [7] | Potency [20] | Potency [8] | Potency [16] | Potency [9] | Potency [10] | Potency [11] | Potency [13] | Potency [17] | Potency [14]

NC(=O)c1ccc(N)nc1
inactive: Potency [1] | Potency [2] | Potency [3] | Potency [4] | Potency [18] | Potency [19] | Potency [8] | Potency [16] | Potency [9] | Potency [10] | Potency [11] | Potency [12] | Potency [13] | Potency [14] | Potency [15]
active: Potency [7] 5.76 µM

CC1(c2ccc(Oc3ccccc3)cc2)OC(=O)N(Nc2ccccc2)C1=O (stereo unspecified)
active: Potency [1] 27.5 µM | Potency [9] 5.33 µM | Potency [12] 61.5 µM
inactive: Potency [2] | Potency [3] | Potency [4] | Potency [18] | Potency [19] | Potency [7] | Potency [20] | Potency [16] | Potency [10] | Potency [11] | Potency [17] | Potency [14] | Potency [15]

CN(C)CCN(C)C
inactive: Potency [1] | Potency [2] | Potency [3] | Potency [4] | Potency [5] | Potency [6] | Potency [7] | Potency [16] | Potency [9] | Potency [10] | Potency [11] | Potency [12] | Potency [13] | Potency [17] | Potency [14] | Potency [15]
